The panel holds about 79,000 compounds, 15% with a hit somewhere; the sample as a whole holds those more often. Unmarked numbers belong to inactive results. Activity calls are given as the source filed them. No stated cut-off is given here; in the data, active means growth inhibition above about 70%; inactive means the rest.
Columns and labels:
[1] = NCI Yeast Anticancer Drug Screen. Data for the rad50 strain (AID 155);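 further: 0% = growth of vehicle-only cultures of the same strain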; conditions: S. cerevisiae rad50 strain growth inhibition, stronger effect = higher value
Summary of the method: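 DNA repair mutant yeast, compound exposure, growth read-out; inhibition is taken relative to vehicle.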

[2] = NCI Yeast Anticancer Drug Screen. Data for the mec2-1 strain (AID 157); conditions: S. cerevisiae mec2-1 strain, stronger effect = higher value
Summary of the method: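 Vehicle-treated cultures served as reference for growth inhibition of compound-exposed mec2-1 yeast.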

[3] = NCI Yeast Anticancer Drug Screen. Data for the sgs1 mgt1 strain (AID 161);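 further: 0% = growth of cultures given vehicle only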; conditions: S. cerevisiae sgs1 mgt1 strain, stronger effect = higher value
Summary of the method: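 Read-out: growth inhibition vs vehicle controls. Cells: mutant yeast strain deficient in DNA damage repair.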

[4] = NCI Yeast Anticancer Drug Screen. Data for the cln2 rad14 strain (AID 165);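 further: 0% = growth equal to vehicle treated cultures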; conditions: S. cerevisiae cln2 rad14 strain, stronger effect = higher value
Summary of the method: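 Each compound was tested on cln2 rad14 yeast. Inhibition of growth was calculated against vehicle-exposed controls.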

[5] = NCI Yeast Anticancer Drug Screen. Data for the bub3 strain (AID 167); conditions: S. cerevisiae bub3 mutant strain, stronger effect = higher value
Summary of the method: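 In this screen, a yeast mutant lacking normal mitotic checkpoint function is challenged with compound. Relative growth versus vehicle gives the inhibition value.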

[6] = NCI Yeast Anticancer Drug Screen. Data for the mlh1 rad18 strain (AID 175); conditions: S. cerevisiae mlh1 rad18 strain growth inhibition, stronger effect = higher value
Summary of the method: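 Vehicle-treated cultures served as the reference for growth inhibition in a yeast strain carrying DNA damage repair alterations exposed to each compound.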

[7] = at 5.0 µM (retest, dose inferred, filed as 0.5)
[8] = at 50.0 µM (retest, dose inferred, filed as 5.0)

CCOc1cc(F)c([N+](=O)[O-])cc1[N+](=O)[O-]
growth inhibition [1, 7]: 92% (active) | growth inhibition [1, 8]: 99% (active) | growth inhibition ([1]; at 50.0 µM): 98.7% (active) | growth inhibition [2, 7]: 94% (active) | growth inhibition [2, 8]: 100% (active) | growth inhibition ([2]; at 50.0 µM): 54.4% | growth inhibition [3, 7]: 96% (active) | growth inhibition [3, 8]: 99% (active) | growth inhibition ([3]; at 50.0 µM): 51.5% | growth inhibition [4, 7]: 97% (active) | growth inhibition [4, 8]: 100% (active) | growth inhibition ([4]; at 50.0 µM): 98.4% (active) | growth inhibition [5, 7]: 91% (active) | growth inhibition [5, 8]: 99% (active) | growth inhibition ([5]; at 50.0 µM): 99% (active) | growth inhibition [6, 7]: 92% (active) | growth inhibition [6, 8]: 100% (active) | growth inhibition ([6]; at 50.0 µM): 98.5% (active)

OC(c1cc2ccc(C(F)(F)F)cc2c2cc(C(F)(F)F)ccc12)C1CCCCN1 (centres undefined)
growth inhibition [1, 7]: 85% (active) | growth inhibition [1, 8]: 98% (active) | growth inhibition ([1]; at 50.0 µM): 89.6% (active) | growth inhibition [2, 7]: 77% (active) | growth inhibition [2, 8]: 98% (active) | growth inhibition ([2]; at 50.0 µM): 92% (active) | growth inhibition [3, 7]: 96% (active) | growth inhibition [3, 8]: 98% (active) | growth inhibition ([3]; at 50.0 µM): 88.9% (active) | growth inhibition [4, 7]: 44% | growth inhibition [4, 8]: 97% (active) | growth inhibition ([4]; at 50.0 µM): 88.2% (active) | growth inhibition [5, 7]: 91% (active) | growth inhibition [5, 8]: 99% (active) | growth inhibition ([5]; at 50.0 µM): 85.5% (active) | growth inhibition [6, 7]: 97% (active) | growth inhibition [6, 8]: 97% (active) | growth inhibition ([6]; at 50.0 µM): 85.7% (active)

Cc1cc(C(N)=O)cc(C)c1C(=O)OCCCl
growth inhibition [1, 7]: -4% | growth inhibition [1, 8]: -1% | growth inhibition ([1]; at 50.0 µM): 31.7% | growth inhibition [2, 7]: -5% | growth inhibition [2, 8]: -2% | growth inhibition ([2]; at 50.0 µM): 66.4% | growth inhibition [3, 7]: -4% | growth inhibition [3, 8]: -2% | growth inhibition ([3]; at 50.0 µM): -4.05% | growth inhibition [4, 7]: -3% | growth inhibition [4, 8]: -8% | growth inhibition ([4]; at 50.0 µM): -114% | growth inhibition [5, 7]: -2% | growth inhibition [5, 8]: -2% | growth inhibition ([5]; at 50.0 µM): 51.9% | growth inhibition [6, 7]: -57% | growth inhibition [6, 8]: 0% | growth inhibition ([6]; at 50.0 µM): 58.1%

From PubChem BioAssay (NCI)
